Results on 37 compounds are retold here after PubChem BioAssay (NCI).

About 79,000 compounds went through this panel and 15% of them were active in at least one assay; those are over-represented in the sample as a whole. A number with no mark means an inactive call. Active and inactive are the calls of the source. Rule as the data show it: active = growth inhibition above about 70%; inactive = the rest.

A short description of assay [1]: NCI Yeast Anticancer Drug Screen. Data for the rad50 strain (AID 155).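 Also: 0% = growth of vehicle-only cultures of the same strain.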 The following applies: S. cerevisiae rad50 strain growth inhibition; at 50.0 µM; active compounds read high. In a few lines:
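Yeast carrying a defined DNA repair defect were exposed to test compounds, and growth was compared with vehicle-treated controls to give percent inhibition.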

The nature of assay [2]: NCI Yeast Anticancer Drug Screen. Data for the mec2-1 strain (AID 157). The conditions noted are these: S. cerevisiae mec2-1 strain, at 50.0 µM, active compounds read high. In a few lines: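 Growth inhibition is read against vehicle-treated controls after compound exposure of the mec2-1 yeast strain, which is defective in DNA damage repair or cell cycle control.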
Assay [3] can be described thus: NCI Yeast Anticancer Drug Screen. Data for the sgs1 mgt1 strain (AID 161).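 Also: 0% = growth of cultures given vehicle only.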 The conditions noted are these: S. cerevisiae sgs1 mgt1 strain, at 50.0 µM, active compounds read high. In a few lines:
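Growth of a repair-deficient yeast mutant was monitored after compound treatment and expressed as inhibition relative to vehicle-treated cultures.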

Assay [4] is described as follows: NCI Yeast Anticancer Drug Screen. Data for the cln2 rad14 strain (AID 165).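 Also: 0% = growth equal to vehicle treated cultures.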 The following applies: S. cerevisiae cln2 rad14 strain, at 50.0 µM, active compounds read high. In a few lines:
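Growth inhibition, relative to vehicle-treated controls, is the read-out. The test organism is a yeast strain with defined genetic alterations, cln2 rad14.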

The nature of assay [5]: NCI Yeast Anticancer Drug Screen. Data for the bub3 strain (AID 167). The conditions noted are these: S. cerevisiae bub3 mutant strain, at 50.0 µM, active compounds read high. In a few lines:
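Compounds were applied to a genetically altered yeast strain carrying a cell-cycle control defect. Growth inhibition was scored against vehicle-treated controls.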

The nature of assay [6]: NCI Yeast Anticancer Drug Screen. Data for the mlh1 rad18 strain (AID 175). The following applies: S. cerevisiae mlh1 rad18 strain growth inhibition; at 50.0 µM; active compounds read high. In a few lines:
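Cells of a genetically altered yeast strain, deficient in DNA damage repair, were treated with compound. Their growth was then compared with that of vehicle-treated cultures to give inhibition.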

As to `COc1ccc2ccc3c(c2c1)C(=O)C(CC(N)=O)C3` (configuration not stated), the growth inhibition in assay [1] was 1.75%; in assay [2], 1.2%; in assay [3], -10.7%; in assay [4], 0.4%; in assay [5], -4.1%; in assay [6], 15%.

On to `CCOc1c(N=Nc2ccc(Br)cc2)c(C)nn1C(N)=S`, for which the growth inhibition is -4.5% in assay [1]; 33.9% in assay [2]; 26.1% in assay [3]; -0.3% in assay [4]; 31.2% in assay [5]; 45% in assay [6].

`COc1cc(CC/C(C)=N/O)ccc1OCc1ccccc1`: the growth inhibition in assay [1] was -13.1%; in assay [2], -21.2%; in assay [3], 0.7%; in assay [4], -39.6%; in assay [5], 9.65%; in assay [6], -22.8%.

`CNc1ccccc1C(=O)N/N=C\c1ccc(Cl)cc1Cl`: the growth inhibition in assay [1] is -7.75%; in assay [2] it was -4.9%; in assay [3], -1.3%; in assay [4], -2.85%; in assay [5], -10.1%; in assay [6] it was -5.15%.

Regarding `COc1cc2c(c(OC)c1OC)-c1ccc(OC)c(=O)cc1[C@@H](NC(=O)c1ccccc1)CC2`, the growth inhibition in assay [1] was 11.7%; in assay [2], 7.15%; in assay [3], 18.7%; in assay [4] it was -0.05%; in assay [5] it was 14.2%; in assay [6], 18.9%.

On to `N#C/C=C(\N)C(C#N)C#N`, for which the growth inhibition in assay [1] is -4.85%; in assay [2], -25.9%; in assay [3] it was -3.15%; in assay [4], 6.75%; in assay [5], -3.6%; in assay [6], 4.8%.

With `Cc1c(O)c(=O)ccn1C1OC(CO)C(O)C1O` (configuration not stated), the growth inhibition is 16.5% in assay [1]; 22.9% in assay [2]; 25.5% in assay [3]; -2.9% in assay [4]; 15.8% in assay [5]; 26% in assay [6].

In the case of `N=c1oc2ccccc2cc1-c1nc2ccccc2c(=O)[nH]1`, the growth inhibition in assay [1] is -1.75%; in assay [2] it was -3.25%; in assay [3], 4.5%; in assay [4], 11.7%; in assay [5], -13.4%; in assay [6], 17.3%.

With `C(=C\P(c1ccccc1)c1ccccc1)/P(/C=C/P(c1ccccc1)c1ccccc1)c1ccccc1`, the growth inhibition is -18.4% in assay [1]; -14.8% in assay [2]; -42.1% in assay [3]; 8.15% in assay [4]; -18.9% in assay [5]; -28.1% in assay [6].

As for `CCOC(=O)COc1c(C)cccc1Cl`, the growth inhibition in assay [1] was 4.2%; in assay [2], 0.6%; in assay [3], -0.25%; in assay [4], -28.9%; in assay [5], -23.6%; in assay [6], -24.6%.

In the case of `Cc1ccc(O)c(C)n1`, the growth inhibition in assay [1] was 4.2%; in assay [2] it was 14%; in assay [3], 0.15%; in assay [4], 7%; in assay [5], -0.2%; in assay [6], -2.9%.

For the compound `c1ccc(C(CCN2CC3CCC(CC3)C2)c2ccccc2)cc1`, the growth inhibition in assay [1] is 14.6%; in assay [2], -21.4%; in assay [3], -17.9%; in assay [4] it was -22.6%; in assay [5] it was -21.9%; in assay [6], 22.6%.

In the case of `O=C(OCC(O)C(O)C(O)C(SCc1ccccc1)SCc1ccccc1)c1ccc([N+](=O)[O-])cc1` (configuration not stated), the growth inhibition in assay [1] was 23.6%; in assay [2] it was 3.1%; in assay [3], 31.6%; in assay [4], 20.4%; in assay [5] it was -1%; in assay [6], 5.85%.

`O=C(Cc1nc2ccccc2o1)C(=O)Nc1ccc(Cl)cc1Cl`: the growth inhibition was 10.7% in assay [1]; -4.6% in assay [2]; 0.8% in assay [3]; 17.1% in assay [4]; -15.7% in assay [5]; 16.2% in assay [6].

In the case of `CCOC(=O)C(C#N)C1CC2CCC1C2` (configuration not stated), the growth inhibition was -30.2% in assay [1]; -57.4% in assay [2]; -22.2% in assay [3]; -4.9% in assay [4]; -27.1% in assay [5]; -56.8% in assay [6].

On to `Cc1c([N+](=O)[O-])cc(C(C)(C)C)c(OC(=O)C(Cl)(Cl)Cl)c1[N+](=O)[O-]`, for which the growth inhibition was 58.3% in assay [1]; 72.5% (active) in assay [2]; 73.9% (active) in assay [3]; 78.8% (active) in assay [4]; 88.9% (active) in assay [5]; 72.8% (active) in assay [6].

In the case of `CC(=O)Nc1ccc(C(=O)NN2C(=O)C(Cl)C2c2ccccc2)cc1` (configuration not stated), the growth inhibition in assay [1] is -22.1%; in assay [2] it was -18.4%; in assay [3], -49.4%; in assay [4], -10.2%; in assay [5] it was -28.8%; in assay [6], -28.6%.

In the case of `C=C(C)CN(C#N)CC(=C)C`, the growth inhibition in assay [1] is -15.2%; in assay [2], 10.6%; in assay [3], 6.35%; in assay [4], -17.2%; in assay [5], -3.95%; in assay [6] it was 3.45%.

With `O=C(O)/C=C/c1ccc(C(NC(=O)N2C(=O)C=CC2=O)NC(=O)N2C(=O)C=CC2=O)cc1`, the growth inhibition in assay [1] is 37.8%; in assay [2], 15.8%; in assay [3], 42.3%; in assay [4] it was 15.7%; in assay [5] it was 13.3%; in assay [6] it was 19%.

`c1ccc(CSc2ncnc3oc(-c4ccccc4)nc23)cc1`: the growth inhibition in assay [1] was 22.5%; in assay [2] it was 17.2%; in assay [3] it was 13.6%; in assay [4], 11.2%; in assay [5] it was 24%; in assay [6], 16.4%.

For the compound `Fc1ccc2nncc(SCc3ccc(Cl)c(Cl)c3)c2c1`, the growth inhibition in assay [1] was -1%; in assay [2], 0.15%; in assay [3], 3.8%; in assay [4] it was -11.2%; in assay [5], 18.4%; in assay [6], -2.05%.

Consider `Cc1nc2ccc(Cl)cc2c(=O)[nH]1`, for which the growth inhibition in assay [1] is -6.35%; in assay [2], -6.45%; in assay [3], -8.65%; in assay [4], -57.2%; in assay [5], -16.2%; in assay [6], 0.9%.

In the case of `CONCC(=O)c1ccc(SC)cc1`, the growth inhibition in assay [1] is -18.4%; in assay [2], 0.6%; in assay [3], -13.8%; in assay [4], -21.8%; in assay [5] it was -9.7%; in assay [6], 0%.

As for `CC(=O)[CH-]C(=O)c1ccccc1.CC(=O)[CH-]C(=O)c1ccccc1.CC[O-].O=C1C=C([O-])C(=O)c2ccccc21.[Ti+4]`, the growth inhibition is 25.4% in assay [1]; 60.5% in assay [2]; 63.5% in assay [3]; 61.1% in assay [4]; 59.9% in assay [5]; 56.9% in assay [6].

For the compound `O=C(O)/C=C/C(=O)Nc1cc(Cl)cc2c1-c1c(Cl)cc(Cl)cc1C2O` (configuration not stated), the growth inhibition in assay [1] was 83.7% (active); in assay [2], 54%; in assay [3], 84% (active); in assay [4] it was -5.45%; in assay [5], 11.3%; in assay [6], 51.9%.

Consider `O=C(O)C1OC1(c1ccccc1Cl)c1ccccc1Cl` (configuration not stated), for which the growth inhibition in assay [1] is 7.3%; in assay [2], -13.2%; in assay [3] it was 7.8%; in assay [4], 1.55%; in assay [5], -3.3%; in assay [6], 9.55%.

Turning to `COc1cc(C2C3=C(COC3=O)OC(C)(C)Oc3cc4c(cc32)OCO4)cc(OC)c1OC` (configuration not stated), the growth inhibition in assay [1] is 4.95%; in assay [2], -11.8%; in assay [3], 14.8%; in assay [4], 52.9%; in assay [5] it was -8.8%; in assay [6], 22%.

As for `O=C(NNC(=O)c1cccc(Br)c1)c1ccccc1`, the growth inhibition is 4.05% in assay [1]; -37.6% in assay [2]; -0.1% in assay [3]; 5.65% in assay [4]; -7.15% in assay [5]; -3.15% in assay [6].

Turning to `COc1cc(NCCN2CCOCC2)c([N+](=O)[O-])cc1OC`, the growth inhibition in assay [1] is 22.3%; in assay [2], 12.1%; in assay [3], 8.25%; in assay [4], 2.6%; in assay [5] it was -0.65%; in assay [6], 8.15%.

As for `Cc1ccc(/[N+]([O-])=N/N2C(=O)c3ccccc3C2=O)cc1`, the growth inhibition in assay [1] is -15.4%; in assay [2], -18.6%; in assay [3], -10.1%; in assay [4], -23.5%; in assay [5], -16.6%; in assay [6], -2.9%.

For `O=C(O)C(=O)O.[Co+3].[NH-]C(Cc1ccccc1)C(=O)[O-].[NH-]CCN(CC[NH-])CC[NH-]` (configuration not stated), the growth inhibition in assay [1] is 28.2%; in assay [2] it was 15.8%; in assay [3] it was 8.8%; in assay [4], 22.6%; in assay [5] it was 2.7%; in assay [6], 25.6%.

As to `NNc1c(F)c(F)c2c(F)c(F)c(F)c(F)c2c1F`, the growth inhibition in assay [1] was 97.8% (active); in assay [2], 96.5% (active); in assay [3], 95.5% (active); in assay [4], 94.5% (active); in assay [5], 97.7% (active); in assay [6], 97.5% (active).

`Clc1ccc(CSC2=NCCN2)cc1Cl`: the growth inhibition is -17% in assay [1]; -26.4% in assay [2]; -21.9% in assay [3]; -24.4% in assay [4]; -14% in assay [5]; 12.8% in assay [6].

For the compound `OCCc1nccnn1`, the growth inhibition was -2.65% in assay [1]; 5.8% in assay [2]; 1.9% in assay [3]; -1.35% in assay [4]; 4.65% in assay [5]; -3.6% in assay [6].

For `COC(=O)C1C(O)C(C)C(OC(C)=O)C(C)/C=C\C=C(C)C(=O)Nc2c(C)c(OC(C)=O)c3c(c2O)C(=O)C(C)=C2OCOC(=C23)C(C)=CC(C)(O)C(O)C(C)C1O` (configuration not stated), the growth inhibition in assay [1] was 3.25%; in assay [2], -18.8%; in assay [3], 15.7%; in assay [4], 3.35%; in assay [5], 26.8%; in assay [6] it was 20.9%.

Consider `NCc1ccc2ccc3ccccc3c2c1`, for which the growth inhibition is 11.1% in assay [1]; -0.95% in assay [2]; -1.35% in assay [3]; 11.2% in assay [4]; -4.45% in assay [5]; 19.7% in assay [6].

Regarding `O=C(CNCc1ccccc1)NC(Cc1ccccc1)c1ccccc1` (configuration not stated), the growth inhibition in assay [1] is 8.15%; in assay [2], -14.3%; in assay [3] it was 0.35%; in assay [4], 16.9%; in assay [5], 13.4%; in assay [6], 20.9%.
